From PubChem BioAssay come the findings set out here.

Records with an inconclusive call do not appear. Active and inactive are the calls of the source.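 How the source made its calls, unless noted: active means viability loss from added drug above about 55%, and viability with drug at most 40%, in both replicates (limit read from the data, passing the limit was not always enough); inconclusive means both conditions met in only one replicate; inactive means neither replicate meets both conditions.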

Assay [1] in a line: reducers of endogenous Her2 protein level, primary screen, SKBR3 breast tumor cells, AlphaScreen, ATP viability (AID 461;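 active means Her2 level under about 52% in both replicate screens, with viability over 70% of control, limit read from the data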;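 on Her2 level: lower value means less Her2 protein in the cells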;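 on viability: percent of carrier control wells set as 100% viability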). To be noted: 18-24 h, measured here: SKBR3 viability, ATP luminescence, at 10 µM.
The target of assay [2] is Receptor tyrosine-protein kinase erbB-2 (Homo sapiens) (UniProt P04626). Described as above. To be noted: 18-24 h, at 10 µM, stronger effect = lower value.
Chain of Receptor tyrosine-protein kinase erbB-2 (Homo sapiens) (P04626 whole entry, looked up): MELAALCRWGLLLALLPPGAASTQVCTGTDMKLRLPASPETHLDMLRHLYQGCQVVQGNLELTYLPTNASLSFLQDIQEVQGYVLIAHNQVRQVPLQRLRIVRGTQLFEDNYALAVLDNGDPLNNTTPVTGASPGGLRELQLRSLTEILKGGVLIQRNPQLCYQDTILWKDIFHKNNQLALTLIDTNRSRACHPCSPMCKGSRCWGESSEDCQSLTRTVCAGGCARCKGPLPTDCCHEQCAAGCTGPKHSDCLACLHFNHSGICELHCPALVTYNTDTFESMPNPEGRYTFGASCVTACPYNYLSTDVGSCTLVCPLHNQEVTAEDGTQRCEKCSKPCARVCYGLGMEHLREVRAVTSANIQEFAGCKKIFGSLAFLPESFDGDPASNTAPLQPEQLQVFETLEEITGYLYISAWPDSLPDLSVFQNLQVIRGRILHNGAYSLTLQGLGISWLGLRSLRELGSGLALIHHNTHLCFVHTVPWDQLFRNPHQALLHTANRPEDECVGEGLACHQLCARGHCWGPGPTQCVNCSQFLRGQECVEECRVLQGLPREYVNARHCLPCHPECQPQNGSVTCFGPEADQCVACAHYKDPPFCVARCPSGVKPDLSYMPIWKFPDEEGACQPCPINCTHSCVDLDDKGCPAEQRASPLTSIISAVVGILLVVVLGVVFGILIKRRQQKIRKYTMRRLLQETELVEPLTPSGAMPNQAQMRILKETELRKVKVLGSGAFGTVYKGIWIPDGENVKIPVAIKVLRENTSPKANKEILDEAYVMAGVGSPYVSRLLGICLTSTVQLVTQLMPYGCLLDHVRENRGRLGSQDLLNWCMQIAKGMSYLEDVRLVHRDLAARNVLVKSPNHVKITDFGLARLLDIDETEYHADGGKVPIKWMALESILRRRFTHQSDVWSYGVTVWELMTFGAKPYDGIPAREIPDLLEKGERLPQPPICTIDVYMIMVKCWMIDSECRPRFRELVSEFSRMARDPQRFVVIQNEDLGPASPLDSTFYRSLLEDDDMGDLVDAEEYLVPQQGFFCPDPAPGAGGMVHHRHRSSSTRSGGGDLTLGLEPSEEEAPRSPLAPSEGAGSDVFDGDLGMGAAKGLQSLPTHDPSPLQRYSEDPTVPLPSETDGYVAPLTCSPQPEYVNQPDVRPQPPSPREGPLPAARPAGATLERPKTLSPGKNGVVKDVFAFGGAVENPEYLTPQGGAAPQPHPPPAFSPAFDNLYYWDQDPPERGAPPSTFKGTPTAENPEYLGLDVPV
Assay [3] can be described thus: SK-BR-3 cell growth inhibitors, pilot screen, 24 h, human (AID 572;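 active means viability at or below 10% of carrier control in both of two separate runs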;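 further: compound exposure lasted between 18 and 24 h rather than exactly 24 h; 100% = carrier-treated control wells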). To be noted: SK-BR-3 viability, CellTiter-Glo luminescence, at 10 µM, stronger effect = lower value. In general terms: Cellular ATP, detected with luciferase, serves as a proxy for viable cell number.
A short description of assay [4]: HUVEC growth inhibition – cell-based, human, primary screen (AID 575;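 active means viability at or below 30% in both replicate assays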;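 further: 100% = median of untreated cell wells with 0.1% DMSO on each plate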). To be noted: HUVEC proliferation, CellTiter-Glo luminescence, 72 h; at 10 µM; stronger effect = lower value.
Assay [5] can be described thus: growth inhibitors of H69AR lung tumor, primary screen, human, duplicate replicates (AID 580;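 active means viability at or under a set limit in both replicates, limit being median viability minus 3 SD, cut at about 48% in these data, passing the limit was not always enough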;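 further: 100% = mean luminescence of untreated wells and 0% = no signal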). Conditions: H69AR lung tumor cells viability, ATP luminescence, 72 h; at 10 µM; stronger effect = lower value.
The nature of assay [6]: reversal of MRP1-mediated doxorubicin resistance, pilot screen, H69AR cells, doxorubicin co-treatment (AID 601). To be noted: CellTiter-Glo, 72 h, at 10 µM; for differential viability (reversal): stronger effect = higher value.
A short description of assay [7]: 384-well plate pilot, post-Golgi transport modulator project, inhibition of yeast transport mutant growth (AID 636; in the data active means inhibition above about 31%). To be noted: absorbance 615 nm, about 18 h, stronger effect = higher value.
Assay [8] can be described thus: growth suppression of yeast trafficking mutant, preliminary HTS, modulators of trafficking downstream of Golgi apparatus project, 1536-format plate, OD 615 nm (AID 637; in the data active means inhibition above about 30%). Conditions: yeast transport mutant growth, absorbance 615 nm, 18 h; stronger effect = higher value.
A short description of assay [9]: OD615 S. cerevisiae growth inhibition, permissive medium, pilot counter-assay, permissive growth control for S. cerevisiae lifespan shortening project (AID 705;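 active means growth inhibition above 25% in both replicates, a cutoff set 3 SD above the mean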). Conditions: OD615, 24 h, at 10 µM, stronger effect = higher value.
Assay [10] is described as follows: Restrictive medium S. cerevisiae growth inhibition, OD615, pilot screen of yeast lifespan reduction project, restrictive growth control (AID 706;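 active means growth inhibition above a set limit, 3 SD over mean compound inhibition, in both replicates, cut at about 43% in these data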;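 further: modified DeaD lifespan yeast strain shifted to restrictive glucose medium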). Conditions: OD615, 48 h, at 10 µM, stronger effect = higher value.
The nature of assay [11]: viability gain of MRP-1-high H69AR cells under doxorubicin, pilot screen, MRP-1 activator project, CellTiter-Glo, duplicate (AID 807;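 active means viability increase at or above a cutoff of the median across tested compounds plus 3 SD, cut at about 8.5% in these data, passing the limit was not always enough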;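 further: compound pretreatment 18-22 h then 72 h combined with doxorubicin; 0% = doxorubicin alone and 100% = vehicle without doxorubicin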). To be noted: H69AR viability with doxorubicin, CellTiter-Glo luminescence; at 10 µM; stronger effect = higher value.
Assay [12] is described as follows: growth suppression of beta-catenin knockout HCT116, pilot screen, human colon tumor cells (AID 823;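 active means cell viability at or below a set limit in both duplicate runs, the limit being the all-compound median minus 4 SD, cut at about 23% in these data, passing the limit was not always enough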;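 further: 0% = wells killed by 20 µM Hyamine and 100% = untreated DMSO cell wells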). To be noted: CellTiter-Glo, 60 h, at 10 µM, stronger effect = lower value.
The nature of assay [13]: growth suppression of PTEN-deleted HCT116, pilot screen, cell-based, HCT116 clonal line, CellTiter-Glo (AID 824;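 active means viability at or below 27.92% in each of two runs, the all-compound median minus 4 SD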;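 further: 0% = 20 µM Hyamine control and 100% = vehicle cell control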). Conditions: 60 h, at 10 µM, stronger effect = lower value.
The nature of assay [14]: inhibitors of the yeast RAM network, pilot screen, dse1pr::URA3 reporter, 5-FOA selection (AID 869;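 active means inhibition over a set limit, the all-compound mean plus 3 SD, in both replicate runs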;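 further: 0% = DMSO wells with no growth and 100% = 10 µM 1-NA-PP1 with full growth; RAM network block rescues cells from 5-FOA so hits raise OD615 growth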). To be noted: S. cerevisiae dse1pr::URA3 5-FOA growth, OD615, 2 d; at 10 µM; stronger effect = higher value; strain carries analog-sensitive mutant Cbk1 kinase.
Assay [15] can be described thus: RAM signaling pathway blockade in yeast – S. cerevisiae, Pdr1DBD-CYC8 efflux-inhibited sensitized strain, primary screen (AID 1298;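 active means RAM network inhibition above 8.4% in each of two replicates, 3 SD over the compound average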;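 further: 0% = DMSO untreated cells without growth and 100% = 10 µM 1-NA-PP1 full growth; higher means more yeast growth rescued from 5-FOA killing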). Conditions: S. cerevisiae cbk1-as DSE1-URA3 strain, 5-FOA growth OD615, 2 d; at 50 µM; stronger effect = higher value.
The mark [16] stands for this setting: H69AR cells + 2 uM doxorubicin, measured here: viability with 2 uM doxorubicin, stronger effect = lower value.
[17] abbreviates: H69AR cells, compound alone cytotoxicity.

Usually viability stands for a read-out of living cells in per cent, often relative to untreated cells. One may read the inhibition as the change of the read-out against control, counted positive when it falls. As to `CCOc1ccc(N(CC(=O)Nc2ccc(F)c(F)c2)S(=O)(=O)c2c(C)noc2C)cc1`, the viability in assay [1] was 83.5%; in assay [3], 83.5% (inactive); in assay [4], 54% (inactive); in assay [5], 65.8% (inactive); in assay [6] (setting [16]), 64.3%; in assay [6] (setting [17]) it was 65.8%. Besides, the viability was 93% (inactive) in assay [12] and 88.7% (inactive) in assay [13]. Moreover, in assay [2], the Her2 level was 80% (inactive). The differential viability (reversal) in [6] (H69AR cells + 2 uM doxorubicin) was 1.49% (inactive). Besides, the figures for the inhibition in assay [7], in assay [8] and in assay [14] were -4.4% (inactive), -1.31% (inactive) and 2.33% (inactive), respectively. The growth inhibition in [9] was -11.3% (inactive); in assay [10], -9.45% (inactive). Besides, the viability increase in assay [11] was -3.6% (inactive). Moreover, in assay [15], the RAM network inhibition was 4.77% (inactive).

Consider `CCCCOc1ccc(-c2ncc(Cl)cn2)cc1`, for which the viability in assay [1] was 110%; in assay [3], 110% (inactive); in [4], 119% (inactive); in assay [5] it was 93.9% (inactive); in assay [6] (setting [16]), 84.8%; in assay [6] (setting [17]), 93.9%. The viability in assay [12] was 86.9% (inactive); in assay [13] it was 96.8% (inactive). Further, the Her2 level in [2] was 117% (inactive). For the same molecule, in assay [6] (H69AR cells + 2 uM doxorubicin), the differential viability (reversal) is 9.19% (inactive). For the same molecule, the inhibition in assay [7] is -4.94% (inactive); in [8], 0.83% (inactive); in assay [14], 1.26% (inactive). Besides, the growth inhibition in [9] was -14.9% (inactive); in assay [10], -12.5% (inactive). In [11], the viability increase is 3.52% (inactive). In addition, the RAM network inhibition in assay [15] was 3.37% (inactive).

On to `CCN(CC)C(=O)Oc1ccccc1NC(C)=O`, for which the viability in assay [1] is 102%; in [3] it was 102% (inactive); in assay [4], 107% (inactive); in assay [5], 90.5% (inactive); in [6] (setting [16]), 90.7%; in assay [6] (setting [17]) it was 90.5%. In addition, the viability is 92.2% (inactive) in [12] and 96.1% (inactive) in assay [13]. Also, the Her2 level in assay [2] was 92% (inactive). Moreover, the differential viability (reversal) in [6] (H69AR cells + 2 uM doxorubicin) is -0.19% (inactive). Besides, the inhibition in assay [7] is -5.14% (inactive); in assay [8], -3% (inactive); in assay [14], 0.84% (inactive). Further, the growth inhibition is 1.79% (inactive) in assay [9] and -2.54% (inactive) in assay [10]. The viability increase in assay [11] is -0.54% (inactive). In addition, the RAM network inhibition in [15] was -0.6% (inactive).

In the case of `O=C(CCCn1c(=O)c2sccc2n(Cc2cc(=O)n3ccccc3n2)c1=O)NCc1ccco1`, the viability in [1] was 82.5%; in assay [3], 82.5% (inactive); in [4], 87.7% (inactive); in assay [5], 77% (inactive); in assay [6] (setting [16]) it was 80%; in [6] (setting [17]), 77%. Besides, the values for the viability in assay [12] and in assay [13] were 91.3% (inactive) and 99.3% (inactive), respectively. Further, the Her2 level in assay [2] was 126% (inactive). For the same molecule, the differential viability (reversal) in [6] (H69AR cells + 2 uM doxorubicin) is -2.97% (inactive). In addition, the inhibition in [7] is 3.59% (inactive); in [8], -4.33% (inactive); in assay [14] it was -0.225% (inactive). For the same molecule, the growth inhibition in assay [9] is -9.24% (inactive); in assay [10], -2.77% (inactive). Moreover, the viability increase in assay [11] was -1.87% (inactive). Further, the RAM network inhibition in assay [15] was 0.21% (inactive).

Consider `Cc1ccc(Cn2c(=O)c3ccccc3n3c(CCC(=O)O)nnc23)cc1`, for which the viability was 107% in [1]; 107% (inactive) in assay [3]; 92.5% (inactive) in [4]; 98.9% (inactive) in [5]; 91.9% in [6] (setting [16]); 98.9% in assay [6] (setting [17]). Also, the viability in assay [12] was 107% (inactive); in [13], 98.7% (inactive). Moreover, in assay [2], the Her2 level was 100% (inactive). In addition, the differential viability (reversal) in [6] (H69AR cells + 2 uM doxorubicin) is 7.02% (inactive). The results for the inhibition in assay [7], in assay [8] and in assay [14] were -5.07% (inactive), 0.33% (inactive) and 2.29% (inactive), respectively. Also, the growth inhibition in assay [9] was 2.68% (inactive); in [10], 7.7% (inactive). Also, the viability increase in [11] was -1.33% (inactive). The RAM network inhibition in [15] was 6.3% (inactive).
